# Source: PubChem BioAssay AID488837 (National Center for Advancing Translational Sciences (NCATS), 2010)
# Hit rate of the full screen: of about 330,000 compounds, about 20 (0.006%) were called active. Inconclusive results (about 1%) are left out. Calls follow the shape of the dose curve; as a rule, active = well fitted inhibition curve with a large enough effect; inconclusive = small, poorly fitted or top-dose-only effect, or effect the other way; inactive = flat fitted curve, though single readings scatter. The full list was thinned out, with actives kept by preference.
# Biological target: Protein phosphatase EYA2 (Homo sapiens) (UniProt O00167)
# Sequence (O00167 whole entry, looked up): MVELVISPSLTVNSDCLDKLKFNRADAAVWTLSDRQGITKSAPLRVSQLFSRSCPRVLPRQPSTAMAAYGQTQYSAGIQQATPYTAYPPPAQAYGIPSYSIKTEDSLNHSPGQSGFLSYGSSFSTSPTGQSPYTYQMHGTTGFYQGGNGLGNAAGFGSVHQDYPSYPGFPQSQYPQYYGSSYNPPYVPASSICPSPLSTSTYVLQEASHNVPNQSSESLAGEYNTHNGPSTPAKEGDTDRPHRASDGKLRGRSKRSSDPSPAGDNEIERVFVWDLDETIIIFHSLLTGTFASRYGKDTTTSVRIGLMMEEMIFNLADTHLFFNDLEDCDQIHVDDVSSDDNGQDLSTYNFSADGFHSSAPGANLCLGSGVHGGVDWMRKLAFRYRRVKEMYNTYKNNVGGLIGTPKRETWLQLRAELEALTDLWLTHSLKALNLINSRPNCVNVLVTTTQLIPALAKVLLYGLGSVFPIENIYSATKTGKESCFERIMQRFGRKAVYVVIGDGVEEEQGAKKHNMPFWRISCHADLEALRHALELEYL
# Test: qHTS Assay for Inhibitors of the Phosphatase Activity of Eya2
# Settings: recombinant Eya2, OMFP fluorescence dephosphorylation (OMFP is methylfluorescein phosphate); series mostly up to 76.9 µM
# Source text: The Eya family of proteins are essential co-activators of the Six1 transcription factor. Six1 is a developmental gene that is abnormally re-expressed in a large percentage of breast cancers. This over-expression plays a causal role in the initiation and metastatic development of breast cancers. The Eya family of proteins was also found to contain a unique HAD phosphatase domain with protein tyrosine phosphatase activity which can potentially play a role in Six1-mediated breast tumorigenesis. […] We have developed and optimized a 1536 well fluorescence-based HTS assay targeting the phosphatase activity of Eya2. Inhibitors found against Eya2 could serve as potential therapeutic tools to inhibit Six1-mediated breast tumorigenesis and to increase the efficiency of radiation and certain chemo therapy. These inhibitors could also be used as chemical probes to study the function of Eya2's phosphatase activity and its role in Six1-mediated breast tumorigenesis.
# The Eya2 enzyme was kindly provided by the laboratory of Dr. Rui Zhao. The 3-O-methyl-fluorescein phosphate (OMFP) substrate and all buffer reagents were purchased from Sigma Aldrich. qHTS Assay Setup: 1. Buffer- 50 mM HEPES pH 7.5, 50 mM NaCl, 5 uM MgCl2, 0.05% BSA, 1 mM DTT. 2. OMFP Stock- 10 mM solution prepared in 100% DMSO and stored in single use aliquots at -20C. Assay Procedure- 1. Dispense 1.5 ul per well of Eya2 at 0.2 uM in black medium binding 1536 well Greiner plate 2. Transfer 23 nl of compound and control compound (EGTA) to plate 3. Incubate at ambient for 10 minutes 4. Dispense 1.5 ul per well of OMFP at 50 uM 5. Incubate at ambient for 10 minutes 6. Read on ViewLux using Excitation = 485 nm, Emission = 525 nm
row,SMILES,"activity, negative = inhibition"
1,O=C(c1ccc(Cl)cc1)N1N=C(c2ccccn2)CC1(O)C(F)(F)F (centres undefined),inactive
2,N#Cc1cccc(OC(=O)c2ccc3c(=O)n4c(nc3c2)CCC4)c1,inactive
3,CCn1ccnc1CN(C)C(=O)c1ccc2nc(Cc3ccc(OC)cc3)oc2c1,inactive
4,CC(C)(O)C#Cc1ncc(C(F)(F)F)cc1Cl,inactive
5,O=S(=O)(Nc1ccc2nc(-c3ccco3)[nH]c2c1)c1ccccc1,inactive
6,OCc1n[nH]c(CO)n1,inactive
7,C#CCOCCOCCOCCNc1nc(N2CCN(C(=O)CCCCCCCCCCNC(=O)Cn3cc(CCCCCN)nn3)CC2)nc(N2CCN(C(=O)CCCCCCCCCCNC(=O)[C@H](CO)n3cc(CCCSC)nn3)CC2)n1,inactive
8,Cc1ccccc1-n1nnnc1SCCCC(=O)c1ccc(F)cc1,inactive
9,Cc1ccc2c(Cl)c(C(=O)NCCCn3ccnc3)sc2c1,inactive
10,COc1ccc(-n2nc3c(c2NC(=O)c2ccc(N4C(=O)CCC4=O)cc2)CSC3)cc1,inactive
11,CSc1ccccc1N1CCN(CCCCCC(=O)NC2CCCc3ccccc32)CC1 (centres undefined),inactive
12,CC1=CC2=NC(=O)CC(C)(C(=O)N(CC(=O)NC(C)(C)C)Cc3ccccc3)N2C=C1 (centres undefined),inactive
13,O=C(O)C1CCC(CNS(=O)(=O)c2ccc(Br)cc2)CC1 (centres undefined),inactive
14,COC(=O)N1CN(C(=O)OC)CN(C(=O)OC)C1,inactive
15,CN1CCN(C(=O)c2ccccc2NC(=O)COc2ccccc2Cl)CC1,inactive
16,CC(=O)c1c(N2CCOCC2)nc(=S)n(Cc2ccccc2)c1C,inactive
17,CN(C)C(=O)CCc1ccc2c3c([nH]c2c1)[C@]1(C)[C@@H](C(=O)N2CCOCC2)C[C@H](CC(=O)NCCc2ccccn2)C(=O)N1CC3,inactive
18,CC(=O)/C(C)=N/O,inactive
19,COc1ccc(-c2cc(C(F)(F)F)nc(S(C)(=O)=O)n2)cc1OC,inactive
20,Cc1cccc(C)c1NC(=O)C1CCCN1C(=O)OC(C)(C)C (centres undefined),inactive

row,SMILES,"activity, negative = inhibition"
1,CCN1CCN(c2nc(Nc3cc(OC)ccc3OC)nc(Nc3cc(OC)ccc3OC)n2)CC1,inactive
2,CC1CC2C3CCC4=CC(=O)C=C[C@]4(C)[C@@]3(F)[C@@H](O)C[C@]2(C)[C@@]1(O)C(=O)CO (some centres undefined),inactive
3,CN(C)CCOc1cccc(Br)c1,inactive
4,CCN(CC)c1ccc(S(=O)(=O)N2CCOCC2)cc1NC(=O)CSc1cccc[n+]1[O-],inactive
5,COC(C)(C)[C@]12CC(O)(C(C)C)ON1[C@H]1CCCCC1N2O (some centres undefined),inactive
6,COc1ccc(CCNc2ncnc3c2nnn3Cc2ccccc2)cc1,inactive
7,CCOC(=O)C1CN(S(=O)(=O)c2ccc(F)cc2)C1,inactive
8,CCOc1ccc(CCNC(=O)COC(=O)c2ccc(F)c(S(=O)(=O)N3CCOCC3)c2)cc1OCC,inactive
9,Cc1c(C#N)c2ncn(CC#N)c(=O)c2n1-c1ccccc1,inactive
10,O=C(OC1CCOC1=O)c1ccc(-c2nc3ccccc3s2)s1 (centres undefined),inactive
11,Clc1cccc(Cl)c1Cn1nnc(-c2cccs2)n1,inactive
12,O=C(NCc1cccnc1)c1ccc(CS(=O)(=O)c2ccc(Br)cc2)o1,inactive
13,Cc1snc(SCc2c(F)cccc2Cl)c1C#N,inactive
14,Cn1c2ccc(F)cc2c2nnc(NN)nc21,inactive
15,Cc1nnnn1/C(=C\c1ccccc1)C(=O)OCC(=O)N1CC2(C)CC1CC(C)(C)C2 (centres undefined),inactive
16,CN(C)S(=O)(=O)c1ccc(N2CCCC2)c(C(=O)NCc2ccccc2)c1,inactive
17,CC1CCN(S(=O)(=O)c2ccc3[nH]c(=O)ccc3c2)CC1,inactive
18,O=S(=O)(Nc1ccccc1Cl)c1cccc2nsnc12,inactive
19,O=S(=O)(c1ccc(Cl)cc1)c1nc(-c2ccccc2F)oc1NCCN1CCOCC1,inactive
